Only some compounds are listed: those with a hit (about 12% of all), similar ones and a draw of the others.
Lassa entry inh: inhibitors of Lassa virus binding or cell entry. Potency, µM (series often up to 37.9 µM), inactives show at the highest dose activity change, negative = inhibition, usual class: inhibitors. Lassa virus pseudotype entry inhibition, cell reporter. AID 540256. actives 1.2% (n = 300,000); calls by dose curve; tested in HEK293 cells; further: potency means the concentration at half of the fitted maximal effect; on the % scale 0 is the no-effect control and ±100 the full control effect; nearly all actives have a fitted effect of over 50% in size
Shiga toxin inh: blocks Shiga toxin action in Vero cells. Vero cells, Shiga toxin protein synthesis inhibition reporter. inhibition, % at 38.7 µM. actives 9.2% (n = 290,000). AID 2315; in the data active means inhibition mostly above about 28%, no sharp cut-off; inactive means mostly below about 43%; further: 0% is about no effect
CHX counter: counter-screen for Shiga toxin inhibitors: cycloheximide protein synthesis inhibition; cell reporter, cycloheximide protein synthesis inhibition counterscreen; max response, %; actives 12% (n = 300,000); AID 2314; in the data active means max response mostly above about 13%, no sharp cut-off; inactive means mostly below about 14%; further: read at 38.3 µM for the half of the compounds with a filed dose; 0% is about no effect
Marburg entry inh: inhibitors of Marburg virus binding or cell entry. actives 1.8% (n = 300,000). Marburg virus pseudotyped entry inhibition, cell reporter. Potency, µM (highest dose often 37.8 µM), for inactives: top-dose activity change, negative = inhibition, most hits filed as inhibitors; calls by dose curve; tested in HEK293 cells; further: potency means the concentration at half of the fitted maximal effect; on the % scale 0 is the no-effect control and ±100 the full control effect
* marks the source's active call; other numbers are inactive results; ? = inconclusive; . = no result shown; + = active, no number; [ ] = dose if it differs, or a comment.

SMILES	Lassa entry inh	Shiga toxin inh	CHX counter	Marburg entry inh
COc1ccc(-c2noc(Cc3ccccc3OC)n2)cc1	1.0%	44.5	22.7	14.5%
CC1CCN(CC(O)COCCOc2ccc(Br)cc2)CC1 (stereo not drawn)	14.5%	-6.8	-4.3	7.5%
S=c1cnc2ccccc2[nH]1	-5.2%	70.2	30.0*	-0.1%
COc1cc(O)c(C(=O)c2ccccc2)cc1S(=O)(=O)O	.	10.2	3.0	.
Cc1ccc(C2=NN(S(C)(=O)=O)C(c3ccc4c(c3)OCO4)C2)cc1 (stereo not drawn)	?	+	75.7*	?
Clc1ccc(SCCCCN2CCOCC2)cc1	-3.7%	35.3	10.9	-8.3%
COc1ccc(C(=O)c2ccsc2N)cc1	8.4%	51.1*	28.2*	9.4%[46.1 µM]
CC(Cc1cccnc1)NC(=O)CCc1nnc(-c2ccccc2)o1 (stereo not drawn)	0.8%	20.6	11.8	-0.4%[46.1 µM]
COc1ccc(NC(=O)NCCN2CCCCC2)cc1	.	18.3	-1.2	.
Cn1cccc1C(=O)OCC(=O)c1c[nH]c2ccccc12	-24.4%	.	.	-4.9%
CN1CCN(c2ccc(NC(=O)c3ccc(Cl)cc3)cn2)CC1	0.3%	23.5	42.2*	-0.4%[46.1 µM]
C/C(=N\NC(=O)c1ccccn1)c1ccc(C(=O)O)s1	.	74.2*	45.0*	.
COc1ccc(C2=C(C)C(=O)N(Cc3ccc(C(=O)NCc4ccc(C)cc4)cc3)S2(=O)=O)cc1	15.1%[46.1 µM]	.	.	.
Cc1cc(C)c2nc(NC(=O)c3ccco3)sc2c1	.	51.4*	31.0*	.
Cc1cc(/C=C2\C(=N)N3N=C(C(C)C)SC3=NC2=O)c(C)n1-c1ccccc1	21.2%[46.1 µM]	21.4	9.0	-7.0%[46.1 µM]
CC(C)c1ccc(/C=N/NC(=O)c2nnn(-c3nonc3N)c2CN(C)C2CCCCC2)cc1	.	-6.5	-1.7	.
O=C(Oc1oc(-c2ccco2)nc1C=Nc1ccccc1)c1ccoc1	0.0%	20.6	17.1*	1.9%
O=C(Oc1ccc(/C=N/NC(=O)c2ccccn2)cc1)c1cccc(F)c1	2.0%	.	.	14.5%
COc1cc2ncnc(Nc3ccc4c(c3)OCO4)c2cc1OC	.	20.4	4.8	.
COc1ccccc1OCCSc1nc2ccccc2n1CC(O)CO (stereo not drawn)	.	25.1	12.9*	.
Cc1ccc(-n2ncc3c2CC(C)(C)CC3NC(=O)c2ccccn2)cc1 (stereo not drawn)	-21.3%[46.1 µM]	-1.5	21.0*	?
Cc1nn(C)c2c1c(C(F)(F)F)cc(=O)n2CC(=O)N1CCCCC1	-4.3%[46.1 µM]	.	.	.
COc1ccc(C2CC(c3ccccc3)=NN2c2ccc(/C=N/NC(=O)c3ccncc3)cc2)cc1 (stereo not drawn)	-27.8%	28.0*	13.9*	?
O=S(=O)(c1ccccc1)N1N=C(c2ccc(Cl)cc2)CC1c1ccco1 (stereo not drawn)	?	.	.	10µM*
O=C(OCc1cc(=O)n2c(n1)sc1ccccc12)c1ccc(O)cc1O	.	18.1	1.0	.
SMILES	Lassa entry inh	Shiga toxin inh	CHX counter	Marburg entry inh
CN(C)CCN(Cc1ccccc1)c1ccnc(N(C)C)c1C#N	-7.2%	38.1	-1.3	-13.1%[46.1 µM]
Cc1ccc(C(=O)CSc2ccccn2)cc1	-17.3%	112.9*	45.9*	-2.1%
C/C(=N\NC(=O)c1c[nH]c2ccccc12)c1ccco1	?	61.4*	70.9*	27.1%
CCOC(=O)c1c(NC(=O)CSc2cn(CCNC(=O)c3ccccc3OC)c3ccccc23)sc2c1CCCC2	-1.9%[46.1 µM]	.	.	?
O=C(Nc1ccc(F)cc1)c1csc(Cc2ccccc2)n1	5.4%	104.2*	54.5*	13.3%
O=[N+]([O-])c1cccc(/C=C/c2ccc3cccc(O)c3n2)c1	-3.0%[46.1 µM]	107.2*	34.5*	-23.8%[46.1 µM]
CC(Cc1cccs1)NC(=O)Nc1cccc(Cl)c1 (stereo not drawn)	7.2%	69.0*	59.5*	7.1%
CC(=O)Nc1ccc(NC(=O)COC(=O)c2ccc(S(=O)(=O)NCc3ccco3)cc2)cc1	-13.0%[46.1 µM]	.	.	3.4%[46.1 µM]
Cc1cc(N2CCOCC2)nc2ccc(NC(=O)CCC(=O)N3CCN(c4ccccc4)CC3)cc12	?	-6.1	3.3	3.3%[46.1 µM]
CCc1ccccc1N(CC(=O)N1CCc2ccccc2C1)S(C)(=O)=O	.	-3.8	-1.2	.
Cc1ccc(C(=O)NCCc2ccccc2)cc1	.	-1.7	-2.1	.
CC(=N/O)/C(C)=N\NC(=O)c1ccccn1	23.4%[46.1 µM]	56.3	14.4	-7.1%[46.1 µM]
C[C@@]1(CO)[C@H](O)CC[C@@]2(C)[C@H]1CC[C@H]1C[C@@H]3C[C@@]12CC[C@]3(O)CO	?	-10.9	-2.4	0.517µM*
Cc1ccc(NC(=O)CCNS(=O)(=O)c2cccs2)cc1F	9.7%[46.1 µM]	69.7*	26.2*	13.3%[46.1 µM]
Cn1c(-c2ccccc2)cnc1NCc1ccc(F)cc1	.	39.3	24.1*	.
Cc1ccccc1C1=NC(C(F)(F)F)(C(F)(F)F)c2c(n(C)c(=O)n(C)c2=O)N1	-8.1%	109.3*	61.1*	-2.6%
Cc1ccccc1-c1cc(-c2ccccc2O)n[nH]1	-26.4%	74.9*	30.5*	-0.4%
Cc1ccc(NC(=O)c2noc(C(C)C)c2[N+](=O)[O-])cc1	20.1%	78.4*	55.4*	7.1%[46.1 µM]
Cc1cccc(NC(=O)[C@H](Cc2ccccc2)NC(=O)[C@@H]2Cc3ccccc3CN2)c1	.	24.9	15.3*	.
CC(Oc1ccc(-n2cnnn2)cc1)C(=O)O (stereo not drawn)	-0.8%	12.1	-0.8	-15.7%[46.1 µM]
O=C(CCN1C(=O)C2C3C=CC(C3)C2C1=O)Nc1ccc2ncccc2c1 (stereo not drawn)	19.5%	64.3*	45.4*	0.0%
CC(=O)N1N=C(c2ccc(Cl)cc2)CC1c1ccco1 (stereo not drawn)	-3.2%[46.1 µM]	-7.3	7.1	?
COc1ccc(-c2nnc(SCC(=O)NC3CCCCC3)o2)cc1	-0.1%[46.1 µM]	13.3	-4.7	2.0%[46.1 µM]
Cc1cccc(NC(=O)CCNS(=O)(=O)c2ccc3c(c2)CCN3C(=O)C2CC2)c1	-29.0%[46.1 µM]	.	.	.
CCOC(=O)C1CCCN(Cc2cc(=O)oc3cc(C)c(C)cc23)C1 (stereo not drawn)	6.2%	28.2	37.0*	7.8%[46.1 µM]
SMILES	Lassa entry inh	Shiga toxin inh	CHX counter	Marburg entry inh
Cc1nonc1OCCNCc1c(C(=O)N2CCCCCCC2)nc2ccc(Cl)cn12	.	0.9	5.1	.
COc1cc(/C=N/Nc2nncc3ccccc23)cc(OC)c1OC	.	87.4*	39.4*	.
COc1cccc(C2CC(=O)Nc3cc4c(cc32)OCO4)c1OC(C)C (stereo not drawn)	-28.9%[46.1 µM]	.	.	?
O=C(N/N=C/c1ccc2c(c1)OCO2)c1ccc(NC(=O)c2ccc(F)cc2)cc1	3.1%[46.1 µM]	54.8	9.8	-13.3%[46.1 µM]
COc1ccccc1-c1nc(C#N)c(N2CCCCCC2)o1	-0.5%	33.5	5.5	?
COc1cc(/C=N/n2c(C)n[nH]c2=S)ccc1OCc1ccc(F)cc1	-11.7%	65.3*	48.5*	4.1%
CS(=O)(=O)N(Cc1ccccc1)c1ccc(C(=O)N2CCN(c3cccc(Cl)c3)CC2)cc1	?	42.1	22.1*	13µM*
Cc1ccc(Cl)cc1-n1ncc2c(N3CCC(C)CC3)ncnc21	-0.4%[46.1 µM]	.	.	.
CN1C(=O)NC(c2cccc(O)c2)C(C(=O)c2cccs2)C1(O)C(F)(F)F (stereo not drawn)	?	84.8*	57.2*	19.5%
O=C(CCCCl)Oc1ccc2cc(-c3ccc4ccccc4n3)c(=O)oc2c1	26.7%	8.8	20.1*	14.0%
CN(C)S(=O)(=O)N1CCC(Oc2cccc(C(=O)N3CCCCCC3)c2)CC1	?	16.1	-0.4	?
Cc1ccc(CCNC(=O)c2ccc3c(Cl)c4c(nc3c2)CCCC4)cc1	-13.5%[46.1 µM]	.	.	9.4%[46.1 µM]
